Only some compounds are listed: those with a hit (about 0.44% of all), similar ones and a draw of the others.
EPAC2 ag: agonists of human EPAC2 (RAPGEF4) | Q8WZA2 | EPAC2 activation, biochemical qHTS; response scale: 100% = 6.5 mM cAMP response | Potency, µM (highest dose often 154 µM), most hits filed as activators | 0.079% of 360,000 active | AID 720711; further: nearly all actives have a fitted effect of over 50% in size
Target sequence (Q8WZA2 whole entry, looked up): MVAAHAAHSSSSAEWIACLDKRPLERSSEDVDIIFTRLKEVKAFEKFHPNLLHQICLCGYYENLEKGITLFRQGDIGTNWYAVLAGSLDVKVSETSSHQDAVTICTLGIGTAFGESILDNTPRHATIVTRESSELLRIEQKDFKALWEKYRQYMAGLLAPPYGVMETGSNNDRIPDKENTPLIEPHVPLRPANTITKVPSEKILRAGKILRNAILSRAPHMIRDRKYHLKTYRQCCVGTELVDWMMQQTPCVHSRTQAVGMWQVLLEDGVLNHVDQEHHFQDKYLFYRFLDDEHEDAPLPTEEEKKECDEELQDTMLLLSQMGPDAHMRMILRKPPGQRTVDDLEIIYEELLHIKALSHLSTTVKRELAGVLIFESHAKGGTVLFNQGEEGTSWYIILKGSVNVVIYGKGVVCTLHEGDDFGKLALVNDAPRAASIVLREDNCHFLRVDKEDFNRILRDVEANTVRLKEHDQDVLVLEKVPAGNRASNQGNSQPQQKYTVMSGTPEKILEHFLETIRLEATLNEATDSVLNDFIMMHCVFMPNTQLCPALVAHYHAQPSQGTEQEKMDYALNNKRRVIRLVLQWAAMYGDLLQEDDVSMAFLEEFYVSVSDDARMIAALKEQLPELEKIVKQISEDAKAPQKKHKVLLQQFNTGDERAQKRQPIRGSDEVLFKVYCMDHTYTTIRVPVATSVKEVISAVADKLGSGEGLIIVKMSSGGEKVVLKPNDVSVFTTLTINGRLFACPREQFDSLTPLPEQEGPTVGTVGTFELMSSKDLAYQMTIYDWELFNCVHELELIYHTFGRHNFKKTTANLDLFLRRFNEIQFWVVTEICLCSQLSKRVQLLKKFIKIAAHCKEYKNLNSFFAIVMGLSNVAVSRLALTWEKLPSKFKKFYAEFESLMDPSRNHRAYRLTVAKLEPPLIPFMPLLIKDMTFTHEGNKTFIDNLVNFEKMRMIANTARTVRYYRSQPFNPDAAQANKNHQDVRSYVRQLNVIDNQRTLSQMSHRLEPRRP
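qHTS, titration series. 100 nM EPAC2 / 250 nM Rap1B-BODIPY-GDP / 50 uM GDP; RT; ex 480/em 540 nm, 5-min reads to 30 min. Norm. to 6.5 mM cAMP = activation.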
EPAC2 antag: EPAC2 (human) antagonism; Q8WZA2; EPAC2 GEF exchange of Rap1B-BODIPY-GDP, fluorescence; Potency, µM (series often up to 114 µM), hits mostly inhibitors; 0.18% of 360,000 active; AID 720708; further: nearly all actives have a fitted effect of over 45% in size
EPAC1 antagonist: blocks human EPAC1 exchange factor; Potency, µM (series often up to 115 µM), most hits filed as inhibitors; O95398; EPAC1 GEF assay, Rap1b-BODIPY-GDP exchange fluorescence; 0.14% of 360,000 active; AID 720709; further: nearly all actives have a fitted effect of over 50% in size
USP1 inh: blocks the human USP1/UAF1 deubiquitinase complex; 0.23% of 390,000 active; Potency, µM (highest dose often 57.1 µM), most hits filed as inhibitors; recombinant USP1/UAF1, Ub-Rhodamine cleavage fluorescence; further: nearly all actives have a fitted effect of over 60% in size
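Step one: compound is pinned into 1nM USP1/UAF1 in HEPES pH 7.8 buffer with TCEP. Step two: 15 min room-temperature incubation. Step three: Ub-Rho (150nM final) starts cleavage, tracked by fluorescence over six one-minute reads.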
EPAC1 agonist: agonists of human EPAC1. O95398. EPAC1 agonist qHTS, biochemical assay; response scale: 100% = response to 6.5 mM cAMP. Potency, µM (highest dose often 154 µM), usual class: activators. 0.073% of 360,000 active; further: nearly all actives have a fitted effect of over 60% in size
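Compounds were pinned as a concentration titration into mixtures of EPAC1 (100 nM), BODIPY-GDP-loaded Rap1B (250 nM) and GDP (50 uM). After 5 min at room temperature, fluorescence was followed for 30 min; activity was scaled to 6.5 mM cAMP.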
Hits are given with their value; n = inactive; u = inconclusive; x = not tested or not shown. The call rests on the fitted dose curve; in most records, active means well fitted curve in the direction sought with a large enough effect; inconclusive means small, poorly fitted or top-dose-only effect, or another doubt; inactive means no such curve, though single readings can be large; an effect the other way counts as inactive or inconclusive.

SMILES	EPAC2 ag	EPAC2 antag	EPAC1 antagonist	USP1 inh	EPAC1 agonist
COc1ccc(NC(=O)CN(C)C(=O)CNC(=O)c2ccc3ccccc3c2)cc1	n	n	n	n	n
CCCn1c(N)c(N(CCOC)C(=O)CSCC(=O)Nc2cccc(C)c2)c(=O)[nH]c1=O	n	n	n	n	100µM
CN1CCC(OC(=O)c2cccc(Cl)c2)CC1	n	n	n	n	n
Cc1ccccc1-n1c2nc(=O)[nH]c(=O)c-2cc2c(Cl)cccc21	x	x	x	n	x
Nc1ccc2c(S(=O)(=O)O)cccc2c1S(=O)(=O)O	n	56.2µM	n	u	n
O=C(NCCc1ccc(F)cc1)c1cccc(NC(=O)c2ccccc2)c1	n	n	n	n	n
CC1=C(C(=O)Nc2ccccc2)C(C(C)C)n2nc(SCc3ccccc3C)nc2N1 (stereo not drawn)	x	x	x	n	x
O=C1NC(=S)SC1=Cc1ccc(Cl)cc1	n	50µM	u	n	n
COc1cccc2c1C(=O)c1c(O)c3c(c(O)c1C2=O)C[C@@](O)(C(=O)CO)C[C@@H]3O[C@H]1C[C@H](N)[C@H](O)[C@H](C)O1	n	n	n	31.6µM	u
CCCCCCn1c(=O)n2n(c1=O)C[C@]1(OC(=O)NCc3ccccc3)CN(S(=O)(=O)c3ccc(C)cc3)C[C@]1(O)C2	n	n	n	n	n
CC(=O)C1=C(c2cccc([N+](=O)[O-])c2)N(C(C)=O)n2c(C)nnc2S1	n	n	n	14.1µM	n
COc1ccc(OC)c(NC(=O)CSc2nc(O)cc(=O)n2CC(C)C)c1	n	n	56.2µM	n	n
CN(CC(=O)Nc1ccccc1Sc1ccccc1)C1CCCCC1	n	50µM	u	n	n
Cc1cc(C(=O)NCC(C)(C)N2CCOCC2)c(C)o1	n	n	n	n	n
COc1ccc2c(Cl)c(C(=O)N/N=C/c3ccc4c(c3)OCO4)sc2c1	n	n	n	n	n
O=C1C(=C(c2ccccc2)c2ccccc2)Nc2ccccc21	6.3µM	n	n	n	n
Cc1ccc(S(=O)(=O)/N=C2/NC(=O)/C(=C/c3cc([N+](=O)[O-])ccc3O)S2)cc1	n	n	u	28µM	n
O=C1c2ccccc2-c2cccc(NS(=O)(=O)c3ccc(C(F)(F)F)cc3)c21	n	n	n	28µM	n
Cc1ccc(Cn2c(=O)c3ccccc3n3c(-c4cccc(O)c4)nnc23)cc1	x	x	x	n	x
O=C(NCCc1ccc(F)cc1)c1cccc2c1C(=O)c1ccc(N3CCC(Cc4ccccc4)CC3)cc1S2(=O)=O	n	u	n	n	n
CCc1ccc(NC2=CC(=O)C(=O)c3ccccc32)cc1	n	n	n	28µM	n
Cc1ccc(S(=O)(=O)N2[C@@H](c3ccc(Br)cc3)C(C(=O)O)=CC[C@H]2c2ccc(C(C)C)cc2)cc1	n	u	56.2µM	n	n
COc1ccc(S(=O)(=O)N2CCC3(CC2)OCCN3S(=O)(=O)c2ccc(OC)cc2)cc1	n	n	n	n	n
CC[C@]12c3[nH]c4cc(CCC(=O)N(C)C)ccc4c3CCN1C(=O)[C@@H](CC(=O)NCc1cccc(C(F)(F)F)c1)C[C@@H]2C(=O)N1CCN(C(=O)C2CC2)CC1	n	n	n	n	n
CC1CCN(c2ccc3c(c2)S(=O)(=O)c2cccc(C(=O)NCc4cccc(F)c4)c2C3=O)CC1	n	n	n	u	100µM
SMILES	EPAC2 ag	EPAC2 antag	EPAC1 antagonist	USP1 inh	EPAC1 agonist
CS(=O)(=O)c1ccc(C(=O)OCc2nnc(-c3ccccc3)o2)cc1[N+](=O)[O-]	n	n	89µM	n	n
O=C1NC(=S)SC1=Cc1ccc(F)cc1	n	n	n	n	n
CCCCCCc1cc2cc(-c3nnc(-c4ccccc4OC)o3)c(=O)oc2cc1O	n	n	n	14.1µM	u
Cc1ccc(S(=O)(=O)Nc2ccc(Nc3nccn4c(-c5cccc(OC(F)(F)F)c5)cnc34)cc2)cc1	n	n	n	x	n
CC(=O)[C@H]1[C@@H]2C(=O)N(c3cccc(Cl)c3)C(=O)[C@@H]2[C@H]2c3ccccc3C=CN21	n	n	n	10µM	n
NC(COCc1ccccc1)c1csc(NC(=O)Nc2cccc(C(F)(F)F)c2)n1 (stereo not drawn)	n	n	n	x	n
O=C(NCc1ccc(OC(F)(F)F)cc1)c1cccc2c1C(=O)c1ccc(N3CCCCC3)cc1S2(=O)=O	100µM	n	n	25.1µM	n
O=c1[nH]c(-c2ccccc2)c(-c2ccccc2)o1	n	n	n	n	n
Oc1c(Cl)cc(Cl)cc1CNc1nccs1	n	n	n	n	n
O=c1c2ccccc2nc(/C=C/c2ccccc2)n1CCc1ccccc1	n	n	n	n	n
COCCCNC(=O)c1ccc2c3c(onc13)-c1ccccc1C2=O	100µM	n	u	20µM	79.4µM
COc1ccc2ccc3c(c2c1)N=C[C@]1(O3)N(C)c2ccccc2C1(C)C	n	n	u	u	n
Cc1cc(NC(=O)CSc2nc3cc(Cl)ccc3s2)no1	n	n	n	n	n
O=C(O)c1ccc(Nc2nc3ccccc3n3cnnc23)cc1	x	x	x	n	x
O=S(c1cc(Cl)cc(Cl)c1O)c1cc(Cl)cc(Cl)c1O	n	37.7µM	39.8µM	x	n
CSC1=NSC2=NC(=O)/C(=C\c3ccc(OC(=O)c4ccco4)cc3)C(=N)N12	n	n	u	n	n
CN(Cc1ccccc1)C(=O)[C@@H]1CCCN1S(=O)(=O)c1ccc(Cl)cc1	n	n	n	n	n
Cc1ccc(C(=O)N2CCCC(c3ccc(Cl)cc3)=N2)cc1	n	n	n	n	n
Cc1cc(N2CCC(C(=O)Nc3ccc(Cl)cc3)CC2)n2nc(C)c(-c3ccc(Cl)cc3)c2n1	x	x	x	n	x
COc1ccc2c(Cl)c(C(=O)N/N=C3\CCCC(=O)C3)sc2c1	n	n	u	16µM	n
Cc1nc(N2C(=O)C(=O)/C(=C(/O)c3ccccc3)C2c2ccco2)sc1C (stereo not drawn)	4µM	n	n	n	n
COC(=O)c1c(C)cc(O)cc1O	n	n	n	n	n
CC1Cc2cc(S(=O)(=O)CCC(=O)Nc3ccc(Cl)cc3F)ccc2N1C(=O)C1CC1 (stereo not drawn)	x	x	x	n	x
CCOc1c(OC(C)=O)ccc(/C=C/c2ccc3cccc(OC(C)=O)c3n2)c1[N+](=O)[O-]	n	n	n	n	n
CCOC(=O)/C(=C/c1ccc(OC(=O)c2ccccc2)cc1)C(C)=O	n	n	n	n	n
SMILES	EPAC2 ag	EPAC2 antag	EPAC1 antagonist	USP1 inh	EPAC1 agonist
Cc1noc(C)c1S(=O)(=O)Nc1ccc(C(=O)Nc2ccc(Br)cc2)cc1	x	x	x	n	x
Cc1cc(C)c2nc(N3C(=O)C(O)=C(C(=O)c4ccco4)C3c3ccco3)sc2c1 (stereo not drawn)	n	n	50µM	n	n
Cc1ccc(C)c(S(=O)(=O)Nc2cc(SCC(=O)O)c(O)c3ccccc23)c1	n	n	u	u	n
O=C1C=C(Nc2ccccc2C(=O)O)c2ccccc2C1=O	n	u	n	7.9µM	n
COC(=O)C(Cc1ccccc1)NC(=O)CNC(=O)c1ccccc1OC (stereo not drawn)	n	n	n	n	n
COc1ccc(/C=C2/SC(=S)N(CCC(=O)O)C2=O)cc1	n	n	n	n	n
COc1cc(CCNC2=CC(=O)c3ncccc3C2=O)ccc1O	n	n	n	18µM	n
O=C(CN1C(=O)c2ccccc2C1=O)Nc1cccc2cccnc12	n	n	n	n	n
O=C1/C(=C\c2cc(Cl)c(O)c(Cl)c2)SC(=S)N1Cc1ccccc1	u	n	n	4µM	n
Clc1ccc(/C=N/Nc2ncnc3nc[nH]c23)cc1	n	n	n	n	n
CCOC(=O)C1=C(c2ccccc2)N=c2sc(=Cc3cc(OC)c(OC)c(OC)c3)c(=O)n2C1c1cccs1 (stereo not drawn)	n	n	n	x	n

High-throughput results as filed in PubChem.
